Shown are actives, neighbours in structure and some others; about 12% of the full set was active somewhere.
Sfp PPTase inh – Sfp phosphopantetheinyl transferase inhibition | Q9F4F7 | Biochemical Sfp PPTase activity, qHTS | Potency, µM, for the others: largest response in the series, negative = inhibition, actives largely listed as inhibitors | 310,000 tested, 3.5% active;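 note: the enzyme is Sfp with the accession as filed and its product quenches rhodamine fluorescence; 0% = enzyme reaction without inhibitor and -100% = no enzyme wells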
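After 15 min at room temperature with compound, 15 nM Sfp received 5 uM rhodamine-CoA plus 12.5 uM BHQ-2-ybbR (50 mM Hepes pH 7.6, 10 mM MgCl2). Rate came from the fluorescence difference over 30 min, ex 525/em 598 nm.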
G9a block – blocks human histone lysine methyltransferase G9a; 350,000 tested, 8.8% active; Potency, µM (top dose mostly 102 µM), for inactives: at the highest dose activity, negative = inhibition, hits mostly inhibitors; G9a H3K9 monomethylation, AlphaScreen, 2 h; Q96KQ7; note: % is set by controls: 0 for no effect and ±100 for the full control effect; nearly all actives have a fitted effect of over 75% in size
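Signal arises when biotinylated H3K9 peptide, once monomethylated, bridges streptavidin donor and antibody-captured acceptor beads. Enzyme at 20 nM was preincubated 15 min with test compounds; peptide 500 nM and SAM 20 uM then reacted for 2 h.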
HP1b binding inh – HP1-beta chromodomain-methylated histone interaction inhibition. AlphaScreen HP1-beta / biotin-H3K9me3 peptide binding. Potency, µM (doses to about 114 µM), for inactives: at the highest dose activity change, negative = inhibition, most hits filed as inhibitors. 390,000 tested, 0.56% active. P83916; note: nearly all actives have a fitted effect of over 70% in size
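HP1-beta protein (50 nM final) preincubated 30 min at room temperature with biotinylated H3(1-18)K9me3 peptide (50 nM) in PBS pH 7.4, 0.01% Tween-20, then compound added for 30 min. AlphaScreen streptavidin donor/nickel chelate acceptor beads (10 ug/mL final), 30 min dark, luminescence read.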
BAZ2B inh – blocks human BAZ2B | Q9UIF8 | AlphaScreen BAZ2B-H3K14Ac peptide displacement | Potency, µM (highest dose often 114 µM), without a hit: top-dose activity change, negative = inhibition, hits mostly inhibitors | 360,000 tested, 4.4% active; note: % is set by controls: 0 for no effect and ±100 for the full control effect; nearly all actives have a fitted effect of over 60% in size
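Complex of BAZ2B and biotin-H3K14Ac (50 nM apiece) forms over 30 min at RT, then faces library compounds up to 110 uM for another 30 min; AlphaScreen beads added, 20 min dark incubation, luminescence read.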
JMJD2A Tudor – blocks the human JMJD2A Tudor domain; O75164; AlphaScreen JMJD2A-Tudor / H3K4me3 peptide binding; Potency, µM (highest dose often 114 µM), for inactives: at the highest dose activity change, negative = inhibition, hits mostly inhibitors; 390,000 tested, 4.4% active; AID 504339; note: % is set by controls: 0 for no effect and ±100 for the full control effect; nearly all actives have a fitted effect of over 50% in size
L3MBTL1 block – inhibitors of human L3MBTL1; 230,000 tested, 0.66% active; Potency, µM (doses to about 57.1 µM), inactives show at the top dose activity, negative = inhibition, hits mostly inhibitors; Q9Y468; AlphaScreen L3MBTL1–H3K9me1 peptide binding; note: % is set by controls: 0 for no effect and ±100 for the full control effect; nearly all actives have a fitted effect of over 60% in size
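L3MBTL1 50 nM + b-AHA-H3(1-15)K9me1 75 nM, 30 min RT; compound added, 30 min RT; streptavidin donor/Ni-chelate acceptor beads 10 ug/mL each final, 30 min RT dark; AlphaScreen read.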
Starred values were filed as active, the others as inactive; ? = inconclusive; . = not tested or not shown; ! = not active in a repeat; [ ] = dose if it differs, or a comment. Calls come from the whole dose curve; as a rule, active = well fitted curve in the direction sought with a large enough effect; inconclusive = small, poorly fitted or top-dose-only effect, or another doubt; inactive = no such curve, though single readings can be large; an effect the other way counts as inactive or inconclusive. Potency is the fitted concentration of half-maximal effect.

SMILES	Sfp PPTase inh	G9a block	HP1b binding inh	BAZ2B inh	JMJD2A Tudor	L3MBTL1 block
O=C(N/N=C/c1c(O)ccc2ccccc12)Nc1ccccc1	.	.	41%	.	-30%	.
COC1=C(OC)C(=O)C(C/C=C(\C)CC/C=C(\C)CC/C=C(\C)CC/C=C(\C)CC/C=C(\C)CC/C=C(\C)CC/C=C(\C)CC/C=C(\C)CC/C=C(\C)CCC=C(C)C)=C(C)C1=O	25%	23%[59 µM]	.	.	.	.
CCCC(=O)Nc1sc(Cc2ccccc2)c(C)c1C(N)=O	13µM*	3.5µM*	?	-26%	-23%	-3%
Cc1ccc(N2/C(=N/c3nc(C)cc(C)n3)NC(=O)CC2C(=O)O)cc1 (configuration not stated)	13%	-9%	17%	11%	1%	.
O=C(CSc1ccc(-c2ccc(Cl)cc2)nn1)Nc1ccc2c(c1)OCCO2	16%	-5%	43%	-8%	-13%	-1%
CCN(CC)CCC(c1ccc(OC)cc1)c1c(OC)cc(OC)c2c(C)cc(=O)oc12 (configuration not stated)	-19%	.	17%	.	-26%	.
CCC(C)Nc1nc(N)c([N+](=O)[O-])c(Nc2ccccc2OC)n1 (configuration not stated)	-4%	45µM*	?	?	?	-2%
COc1ccc(C2C=C(C)Nc3nc(SC)nn32)cc1 (configuration not stated)	-1%	56µM*	38%	0%	-18%	6%
CCOc1cc(/C=N/NC(=O)c2cc(C3CC3)[nH]n2)ccc1O	14%	45µM*	-1%	-27%	50µM*	0%
CCc1cccc(C)c1NC(=O)CN1C(=O)C2(SCC(=O)N2c2cc(C)cc(C)c2)c2ccccc21 (configuration not stated)	.	-34%[59 µM]	29%	0%[57.1 µM]	-15%	.
COc1ccc(NC(=O)CC2Oc3ccc(C)cc3NC2=O)cc1Cl (configuration not stated)	.	-14%[59 µM]	10%	-28%	-7%	.
Cc1csc2nc(CSc3nc4ccccc4o3)cn12	56µM*	?	15%	-5%	-19%	31%
CCN(CC)S(=O)(=O)c1ccc2oc(Nc3ccc(OC)cc3OC)nc2c1	-6%	-7%	18%	?	-17%	.
Cc1cc2cc(CNS(=O)(=O)c3ccccc3)ccc2n1C	-20%	50µM*	-5%	?	?	.
O=C1CC(c2ccco2)CC2=C1C(c1ccccc1)n1nc(C(F)(F)F)nc1N2 (configuration not stated)	10µM*	?	-1%	-19%	-19%	-16%
C#CCOCCOCCOCCNc1nc(N2CCN(C(=O)[C@H](CCC(=O)O)n3cc(CN)nn3)CC2)nc(N2CCN(C(=O)[C@H](CCCCN)n3cc([C@@H](N)CC(N)=O)nn3)CC2)n1	.	.	46%	.	56µM*	-10%
CC(C)(C)c1ccccc1NC(=O)c1cnn2c(C(F)F)cc(-c3ccccc3)nc12	.	-22%[59 µM]	14%	?	-10%	.
COC(=O)c1cccc(-n2c(CCC(=O)O)ccc2-c2ccc(OC)cc2)c1	.	18µM*	12%	?	-20%	.
Cc1cccc(NS(=O)(=O)c2ccc3c(c2)CC(C)N3C(=O)C2CCC2)c1C (configuration not stated)	.	0%[59 µM]	32%	2%	-8%	.
COC(=O)C1=C(C)N(C(C)C)C(=O)C1(NC(=O)c1ccc(C(C)(C)C)cc1)C(F)(F)F (configuration not stated)	.	-4%[59 µM]	22%	-17%	-16%	.
CC1CCCCN1S(=O)(=O)c1ccc(S(=O)(=O)N2CCN(c3ccccc3)CC2)cc1 (configuration not stated)	21%	50µM*	30%	7%	-1%	.
COc1ccc(S(=O)(=O)N(C)C)cc1NC(=O)[C@H](Cc1ccccc1)N1C(=O)c2ccccc2C1=O	15%	50µM*	37%	3%	-7%	?
CCN(CC)c1ccc(/C=N/NC(=O)c2cnccn2)cc1	?	56µM*	34%	.	-15%	.
Cc1ccc(NC(=O)C2CCCN2S(=O)(=O)c2cccc3nsnc23)cc1Cl (configuration not stated)	.	?	10%	?	-35%	.
N#CC(C#N)=C1C=CC=CN1/C(=C\c1ccccc1)C(=O)c1cccs1	2.2µM*	1.1µM*	-12%	-9%	?	18%
SMILES	Sfp PPTase inh	G9a block	HP1b binding inh	BAZ2B inh	JMJD2A Tudor	L3MBTL1 block
c1ccc2c(c1)nc(-c1ccncc1)n2CCNc1nc(CN2CCCCC2)cs1	-20%	50µM*	38%	-36%	-9%	-1%
O=C(CSc1nc2c(c(=O)[nH]1)CCC2)Nc1ccccc1F	.	-43%[59 µM]	3%	?	-33%	.
CC(C)C1Nc2c(O)cc(Cl)c([N+](=O)[O-])c2C2C=CCC21 (configuration not stated)	-12%	25µM*	?	25µM*	40µM*	-27%
Cc1ccc(NC(=O)C(OC(=O)c2cc(C)oc2C)c2ccccc2)cc1 (configuration not stated)	11%	79µM*	17%	-5%	-9%	4%
COc1ccc(NC(=O)c2ccc(C#N)cc2)cc1NS(=O)(=O)c1ccc(F)cc1	-13%	8.9µM*	43%	-1%	6%[57.1 µM]	-3%
Cn1c(CCCNC(=O)c2ccccc2)nc2ccccc21	2%	9%[59 µM]	40%	-3%	-8%	3%
CCCCCCCn1c(=N)n(CC(O)c2ccco2)c2ccccc21 (configuration not stated)	1%	79µM*	14%	-34%	-31%	-7%
CN1/C(=C/C(=S)NC(=O)C2(C)CC2(Cl)Cl)C(C)(C)c2ccccc21 (configuration not stated)	11%	?	18µM*	20µM*	35µM*	-11%[11.4 µM]
Cc1ccc(NC(=O)CC(O)(C(F)(F)F)C(F)(F)F)cc1	15%	13%	44%	9%	45%	.
COc1cc2c3c(c1)c(N=NC(N)=S)c(O)n3C(C)(C)C=C2C	-2%	.	6%	-19%	-21%	-10%
O=C1c2c([N+](=O)[O-])cc([N+](=O)[O-])cc2S(=O)N1Cc1ccccc1 (configuration not stated)	50µM*	0.89µM*	?	45µM*	89µM*	.
CCN(CC)C(=O)C1CCN(CC2CC=CCC2)CC1 (configuration not stated)	-9%	13µM*	-58%	56µM*	6.3µM*	-7%
O=C(CN1CCCC1)Nc1ccc(OC(F)(F)F)cc1	-21%	.	?	?	0.79µM*	24%
COC(=O)CSC1=C(C#N)C(c2ccc(Cl)cc2)C(C(=O)OC)C(=O)N1 (configuration not stated)	-15%	45µM*	-15%	2%	-20%	10%
CCCNC(=O)C(=O)NCc1ccccn1	-2%	?	12%	-21%	3%	1%
COC(=O)CSC1=C(C#N)C(c2cccc(OC)c2)CC(=O)N1 (configuration not stated)	2%	71µM*	49%	-6%	-6%	.
O=C(Cc1ccc(F)cc1)Nc1ccc(S(=O)(=O)N2CCCC2)cc1	.	50µM*	17%	7%	-4%	-6%
CN1CCc2c(n(CC(O)CN3C(=O)c4ccccc4S3(=O)=O)c3ccccc23)C1=O (configuration not stated)	8%	-27%[59 µM]	16%	-5%	-30%	4%

Screening data deposited in PubChem BioAssay by National Center for Advancing Translational Sciences (NCATS).
